PubChem BioAssay (NCATS)
Results filed as inconclusive are left out. A call without a number means that no potency is given here. Activity calls are given as the source filed them. Calls follow the shape of the dose curve; as a rule, active = well fitted inhibition curve with a large enough effect; inconclusive = small, poorly fitted or top-dose-only effect; inactive = no such curve, though single readings can be large or run the other way. Where a SMILES comes first, the peptide text is derived from it.

Test system: Zika virus NS2B-NS3 protease (linked construct)
Assay: Primary screen NINDS Rhodamine qHTS for Zika virus inhibitors (AID 1347160); also: nearly all actives have a fitted effect of over 55% in size
Conditions: purified NS2B-NS3 protease, Rhodamine110 substrate fluorescence; series mostly up to 33.1 µM
In short: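 Each compound, titrated, sat 15 min with 25 nM linked protease before 1.5 microM Rhodamine110 substrate went in. Fluorescence gain over the next 15 min, in pH 8.0 Tris with Tween 20, gave Hill-fitted curves.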

Q: How did the Potency turn out when `CC(=O)c1c(C)cccc1O[C@@H]1O[C@H](CO)[C@@H](O)[C@H](O)[C@H]1O` was run?
A: inactive

Q: Which Potency does the source give for `CC[C@@H](Nc1c(Nc2cccc(C(=O)N(C)C)c2O)c(=O)c1=O)c1ccc(C)o1` here?
A: inactive

Q: How did the Potency turn out when `C/C=C1/[C@H](O[C@@H]2O[C@H](CO)[C@@H](O)[C@H](O)[C@H]2O)OC=C(C(=O)OC)[C@H]1CC(=O)OCCc1ccc(OC(=O)C[C@@H]2C(C(=O)OC)=CO[C@@H](O[C@@H]3O[C@H](CO)[C@@H](O)[C@H](O)[C@H]3O)/C2=C/C)cc1` was run?
A: inactive

Q: `C=CC(C)(O)CC/C=C(\C)C(=O)O[C@@H]1[C@@H](O)[C@H](OC(C)(C=C)CC/C=C(\C)C(=O)O)O[C@H](CO)[C@H]1OC(=O)/C(C)=C/CCC(C)(O)C=C` (some centres not stated) was tested. Which Potency did it give?
A: inactive

Q: With `CC12CC(c3ccoc3)OC(=O)C1CCC1(C)C2CCC(O)C1(C)O` (configuration not stated) as the molecule, how does the Potency read?
A: inactive

Q: `CC/C=C\C(O)C(O)C1=C(C)C(=O)C2(O1)C(=O)NC(OC)(C(=O)c1ccccc1)C2O` (configuration not stated) was tested. Which Potency did it give?
A: inactive

Q: How did the Potency turn out when `O=C(/C=C/N1C[C@@H]2C[C@@H]1CN2c1ccccn1)c1ccccc1O` was run?
A: inactive

Q: With `C/C=C/C=C/C(=O)OC1CC/C=C/C(O)C(O)C(CCC)OC1=O` (configuration not stated) as the molecule, how does the Potency read?
A: inactive

Q: For `CC1=C(CCC(C)O[C@@H]2O[C@H](CO)[C@@H](O)[C@H](O)[C@H]2O)C(C)(C)CC(O)C1` (some centres not stated), which Potency is on record?
A: inactive

Q: With `CC(CNS(=O)(=O)C(C)C)c1ccc(-c2ccc(C#N)cc2)cc1` (configuration not stated) as the molecule, how does the Potency read?
A: inactive

Q: With `C/C=C/C=C/C(O)=C1/C(=O)[C@]2(C)C(=O)[C@@](C)(O)[C@H]1[C@H]([C@@]1(C)OC(=O)C(C)=C1O)[C@H]2C(=O)CC/C=C/C` as the molecule, how does the Potency read?
A: inactive

Q: For `C[C@@H]1O[C@@H](O[C@H]2[C@H](OC(=O)[C@]34CCC(C)(C)C[C@H]3C3=CCC5[C@@]6(C)C[C@@H](O)[C@@H](O)[C@@](C)(CO)C6[C@H](O)C[C@@]5(C)[C@]3(C)CC4)OC[C@H](O)[C@@H]2O)[C@H](O)[C@H](O)[C@H]1O[C@@H]1OC[C@@H](O)[C@H](O[C@H]2O[C@H](C)[C@@H](O)[C@H](O)[C@@H]2O)[C@H]1O` (some centres not stated), which Potency is on record?
A: inactive

Q: How did the Potency turn out when `C[C@H]1[C@H](C)C[C@@H](C(=O)O)C2CC[C@]3(C)C(=CC[C@@H]4[C@@]5(C)CC[C@H](O)C(C)(C)[C@@H]5CC[C@]43C)[C@@H]21` (some centres not stated) was run?
A: inactive

Q: `C=C(COC(=O)CC(C)C)C1Cc2cc(C(C)=O)ccc2O1` (configuration not stated) was tested. Which Potency did it give?
A: inactive

Q: With `CC1(C)CCC[C@]2(C)C1CC=C(CO)[C@H]2CC/C(=C/CO)CO` (some centres not stated) as the molecule, how does the Potency read?
A: inactive

Q: For `C=C1C(O)CCC2(C)CC3(OC)OC(=O)C(C)=C3CC12` (configuration not stated), which Potency is on record?
A: inactive

Q: `CC(C)C1NC(=O)CNC(=O)C2CCCN2C(=O)C(Cc2c[nH]c3ccccc23)NC(=O)CNC(=O)C(Cc2ccc(O)cc2)NC(=O)CNC1=O` (configuration not stated) (cyclo(GVGYGWP); configuration not given here) was tested. Which Potency did it give?
A: inactive

Q: `CC1=CC2=C(C)C(=O)C(C)(O)C(O)C2CO1` (configuration not stated) was tested. Which Potency did it give?
A: inactive

Q: How did the Potency turn out when `O=C(Cc1ccc(Cl)cc1)Nc1cnccc1C(=O)O` was run?
A: inactive

Q: With `CC/C=C\CC1C(CC(=O)O)CCC1OC1OC(CO)C(O)C(O)C1O` (configuration not stated) as the molecule, how does the Potency read?
A: inactive

Q: How did the Potency turn out when `CO[C@H]1c2cc(C(C)C)c(O)c(O)c2[C@@]23CCCC(C)(C)C2[C@@H]1OC3=O` (some centres not stated) was run?
A: inactive

Q: For `C=C1C(=O)OC[C@H]2C(C(=O)O)=CC3CC(C)(C)C[C@@]132` (some centres not stated), which Potency is on record?
A: inactive

Q: For `COC(=O)C1=COC(OC2OC(CO)C(O)C(O)C2O)C2C(C)C(OC(=O)/C=C/c3ccc(O)cc3)C(O)C12` (configuration not stated), which Potency is on record?
A: inactive

Q: With `C[C@@H]1CC[C@]2(C(=O)O)CC[C@]3(C)C(=CCC4[C@@]5(C)C[C@@H](O)[C@H](O)[C@@](C)(CO)C5CC[C@]43C)C2[C@H]1C` (some centres not stated) as the molecule, how does the Potency read?
A: inactive

Q: For `Cn1cc(CCn2cnc(-c3cnn(C)c3)c2-c2ccc(C#N)cc2)cn1`, which Potency is on record?
A: inactive

Q: How did the Potency turn out when `CC1(C)C=Cc2c(ccc3c2[N+]([O-])=C2C3(O)CC34NC(=O)C5(CCCN5C3=O)CC4C2(C)C)O1` (configuration not stated) was run?
A: inactive

Q: For `CC(C)c1ccc2c(c1)C(O)CC1C(C)(C(=O)O)CCCC21C` (configuration not stated), which Potency is on record?
A: inactive

Q: How did the Potency turn out when `C/C(=C\CCC1(C)C2CC3C(C2)C31C)C(=O)O` (configuration not stated) was run?
A: inactive

Q: `C/C1=C\CC[C@]2(C)O[C@H]2C(=O)c2c(C)coc2C1` was tested. Which Potency did it give?
A: inactive

Q: For `COC(=O)[C@H](c1ccccc1Cl)N1CCC2SC(=O)C=C2C1` (some centres not stated), which Potency is on record?
A: inactive

Q: For `CC(=O)O[C@@H]1C=C2[C@H](CC[C@@]3(C)[C@@]2(O)CC[C@H]2Cc4c([nH]c5ccccc45)[C@@]23C)O[C@@H]1C(C)(C)O`, which Potency is on record?
A: inactive

Q: Which Potency does the source give for `CC(O)C(=O)/C=C/C=C/C(=O)OC1C=C2COC(=O)C2(O)C2(C)CCCC(C)(C)C12` (configuration not stated) here?
A: inactive
